The values below come from PubChem BioAssay.

Each structure is given as a SMILES string. Several values for one entry are separate records, joined by “and”; a condition that tells them apart may be missing. Equal values may be shown once. Activity calls are given as the source filed them.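 Rule for the calls: active = thallium flux through the channel raised or lowered by more than 3 SD from vehicle-only wells, actives on both sides; inactive = the rest.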

One assay has as its system F380Y. Kind of assay: modulators of BK channel variants, profiling panel, selectivity assay, cell-based, U2OS BacMam, thallium flux, beta subunits (AID 1259406).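 Note: initial slope of Thallos dye fluorescence rise after thallium is added; log ratio against the mean of 0.3% DMSO vehicle wells on the same plate.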 The settings on record: at 30 µM.
With `COc1ccc(CC2c3cc(OC)c(OC)cc3CC[N+]2(C)CCC(=O)OCCCCCOC(=O)CC[N+]2(C)CCc3cc(OC)c(OC)cc3C2Cc2ccc(OC)c(OC)c2)cc1OC` (centres undefined), the log fold change Tl+ flux is -0.0106 (inactive).
Turning to `COC(=O)C1=C(C)NC(C)=C(C(=O)OCC(C)C)C1c1ccccc1[N+](=O)[O-]` (centres undefined), the log fold change Tl+ flux was 0.333 (active).
Consider `COC(=O)CCc1ccc(OCC(O)CNC(C)C)cc1` (centres undefined), for which the log fold change Tl+ flux was -0.0174 (inactive).
Take `NS(=O)(=O)Cc1noc2ccccc12`: the log fold change Tl+ flux was 0.00455 (inactive).
Regarding `OCCOCCN1CCN(C2=Nc3ccccc3Sc3ccccc32)CC1`, the log fold change Tl+ flux was 0.134 (active).
The same measure, in the same setting: then `CC1CCN(CCCC(=O)c2ccc(F)cc2)CC1`, with 0.0312 (inactive).
The same measure, in the same setting: as for `O=C1CC2(CCCC2)CC(=O)N1CCCCN1CCN(c2ncccn2)CC1`, the figure is 0.0254 (inactive); as for `CCCc1c(OCCCCc2nn[nH]n2)ccc(C(C)=O)c1O`, 0.0613 (inactive); as for `CCCc1nc(C)c2c(=O)[nH]c(-c3cc(S(=O)(=O)N4CCN(CC)CC4)ccc3OCC)nn12`, -0.00852 (inactive).
As for `CC(c1cc2ccccc2s1)N(O)C(N)=O` (centres undefined), the log fold change Tl+ flux is -0.00504 (inactive).
On the same count and under the same terms, as for `CC(=O)Nc1ccc(CC(=O)O)cc1`, the figure is -0.0209 (inactive); as for `CCOC(=O)C1=C(C)NC(C)=C(C(=O)OC)C1c1cccc(Cl)c1Cl` (centres undefined), 0.00922 (inactive).
Same read-out and setting: as for `CCN1CCC[C@H]1CNC(=O)c1cc(S(N)(=O)=O)ccc1OC`, the figure is -0.0719 (inactive).
Take `COc1ccc(C2CNC(=O)C2)cc1OC1CCCC1` (centres undefined): the log fold change Tl+ flux is -0.0147 (inactive).
As for `CC(=O)Oc1ccccc1C(=O)Nc1ncc([N+](=O)[O-])s1`, the log fold change Tl+ flux was -0.199 (active).
The same measure, in the same setting: as for `O=C(O)CCNC(=O)c1ccc(N=Nc2ccc(O)c(C(=O)O)c2)cc1`, the figure is -0.00418 (inactive); as for `CN(Cc1cnc2nc(N)nc(N)c2n1)c1ccc(C(=O)N[C@@H](CCC(=O)O)C(=O)O)cc1`, -0.0413 (inactive).
For `O=c1[nH]cnc2c1ncn2[C@H]1CC[C@@H](CO)O1`, the log fold change Tl+ flux is -0.00984 (inactive).
With `CN(C)CC[C@@H](c1ccc(Br)cc1)c1ccccn1`, the log fold change Tl+ flux was 0.102 (inactive).
Consider `CCN1CC(CCN2CCOCC2)C(c2ccccc2)(c2ccccc2)C1=O` (centres undefined), for which the log fold change Tl+ flux is 0.0128 (inactive).
Still for that read-out and setting: then `C#C[C@]1(O)CC[C@H]2[C@@H]3CCc4cc(O)ccc4[C@H]3CC[C@@]21C`, with 0.0259 (inactive); and `CN1CCC(=C2c3ccccc3CCc3sccc32)CC1`, with -0.0249 (inactive); and `Cc1ncc([N+](=O)[O-])n1CC(O)CCl` (centres undefined), with -0.0142 (inactive).
The same measure, in the same setting: then `Cc1cccc(C)c1NC(=O)C(C)N` (centres undefined), with -0.00461 (inactive).
As for `CC(=O)O[C@H]1C[C@@H]2CC[C@@H]3[C@H](CC[C@@]4(C)[C@H]3C[C@H]([N+]3(C)CCCCC3)[C@@H]4OC(C)=O)[C@@]2(C)C[C@@H]1N1CCCCC1`, the log fold change Tl+ flux was 0.0327 (inactive).
`Cc1cn([C@H]2C=C[C@@H](CO)O2)c(=O)[nH]c1=O`: the log fold change Tl+ flux was -0.00288 (inactive) and 0.0465 (inactive).
The same measure, in the same setting: then `CCC(=O)O[C@]1(C(=O)SCF)[C@H](C)C[C@H]2[C@@H]3C[C@H](F)C4=CC(=O)C=C[C@]4(C)[C@@]3(F)[C@@H](O)C[C@@]21C`, with 0.0283 (inactive); and `CC(C)c1nc(CN(C)C(=O)N[C@H](C(=O)N[C@@H](Cc2ccccc2)C[C@H](O)[C@H](Cc2ccccc2)NC(=O)OCc2cncs2)C(C)C)cs1`, with -0.114 (active).
In the case of `CC(C)NCC(O)COc1ccc(CCOCC2CC2)cc1` (centres undefined), the log fold change Tl+ flux is -0.00418 (inactive).
Regarding `Nc1nnc(-c2cccc(Cl)c2Cl)c(N)n1`, the log fold change Tl+ flux was -0.00765 (inactive).
The same measure, in the same setting: then `NCC1CCC(C(=O)Oc2ccc(CCC(=O)O)cc2)CC1` (centres undefined), with -0.0268 (inactive); and `COc1ccc(CN2CCN(C(c3ccc(F)cc3)c3ccc(F)cc3)CC2)c(OC)c1OC`, with -0.0546 (inactive); and `COc1cc2c(cc1OC)C(=O)C(CC1CCN(Cc3ccccc3)CC1)C2` (centres undefined), with 0.0206 (inactive).
Regarding `Nc1nc(N)nc(-c2cc(Cl)ccc2Cl)n1`, the log fold change Tl+ flux is 0.00819 (inactive).
On to `Cc1ccc(NC(=O)c2ccc(CN3CCN(C)CC3)cc2)cc1Nc1nccc(-c2cccnc2)n1`, for which the log fold change Tl+ flux was 0.141 (active).
Still for that read-out and setting: then `c1cnc(N2CCN(Cc3ccc4c(c3)OCO4)CC2)nc1`, with -0.0152 (inactive); and `Cc1cnc(NC(=O)C2=C(O)c3ccccc3S(=O)(=O)N2C)s1`, with -0.00196 (inactive).
Regarding `CC(C)(C)C(O)/C=C/c1ccc2c(c1)OCO2` (centres undefined), the log fold change Tl+ flux is -0.0156 (inactive).
For `CN(C)CCCSc1ccccc1NC(=O)/C=C/c1ccccc1`, the log fold change Tl+ flux was 0.0773 (inactive).

Another assay deals with F380Y/beta1. Described as above. The settings on record: at 30 µM.
On to `COC(=O)C1=C(C)NC(C)=C(C(=O)OCC(C)C)C1c1ccccc1[N+](=O)[O-]` (centres undefined), for which the log fold change Tl+ flux is 0.689 (active).
Still for that read-out and setting: as for `COC(=O)CCc1ccc(OCC(O)CNC(C)C)cc1` (centres undefined), the figure is 0.0192 (inactive); as for `NS(=O)(=O)Cc1noc2ccccc12`, -0.0156 (inactive).
`OCCOCCN1CCN(C2=Nc3ccccc3Sc3ccccc32)CC1`: the log fold change Tl+ flux is 0.105 (active).
Regarding `O=C1CC2(CCCC2)CC(=O)N1CCCCN1CCN(c2ncccn2)CC1`, the log fold change Tl+ flux is 0.0242 (inactive).
Same read-out and setting: as for `CCCc1nc(C)c2c(=O)[nH]c(-c3cc(S(=O)(=O)N4CCN(CC)CC4)ccc3OCC)nn12`, the figure is 0.00246 (inactive).
On the same count and under the same terms, then `CC(c1cc2ccccc2s1)N(O)C(N)=O` (centres undefined), with 0.00537 (inactive).
Same read-out and setting: as for `CC(=O)Nc1ccc(CC(=O)O)cc1`, the figure is -0.00468 (inactive).
Take `CCOC(=O)C1=C(C)NC(C)=C(C(=O)OC)C1c1cccc(Cl)c1Cl` (centres undefined): the log fold change Tl+ flux was -0.0618 (inactive).
For `CCN1CCC[C@H]1CNC(=O)c1cc(S(N)(=O)=O)ccc1OC`, the log fold change Tl+ flux is 0.000794 (inactive).
In the case of `COc1ccc(C2CNC(=O)C2)cc1OC1CCCC1` (centres undefined), the log fold change Tl+ flux was -0.0167 (inactive).
As for `CC(=O)Oc1ccccc1C(=O)Nc1ncc([N+](=O)[O-])s1`, the log fold change Tl+ flux was 0.0346 (inactive).
On to `O=C(O)CCNC(=O)c1ccc(N=Nc2ccc(O)c(C(=O)O)c2)cc1`, for which the log fold change Tl+ flux was -0.0255 (inactive).
Regarding `O=c1[nH]cnc2c1ncn2[C@H]1CC[C@@H](CO)O1`, the log fold change Tl+ flux is -0.0163 (inactive).
The same measure, in the same setting: as for `CN(C)CC[C@@H](c1ccc(Br)cc1)c1ccccn1`, the figure is 0.0384 (inactive).
On the same count and under the same terms, as for `CCN1CC(CCN2CCOCC2)C(c2ccccc2)(c2ccccc2)C1=O` (centres undefined), the figure is -0.0268 (inactive); as for `Cc1ncc([N+](=O)[O-])n1CC(O)CCl` (centres undefined), -0.0206 (inactive); as for `Cc1cccc(C)c1NC(=O)C(C)N` (centres undefined), -0.0545 (inactive).
For `CC(=O)O[C@H]1C[C@@H]2CC[C@@H]3[C@H](CC[C@@]4(C)[C@H]3C[C@H]([N+]3(C)CCCCC3)[C@@H]4OC(C)=O)[C@@]2(C)C[C@@H]1N1CCCCC1`, the log fold change Tl+ flux is 0.014 (inactive).
On the same count and under the same terms, as for `Cc1cn([C@H]2C=C[C@@H](CO)O2)c(=O)[nH]c1=O`, the figure is 0.0156 (inactive) and 0.0441 (inactive); as for `CCC(=O)O[C@]1(C(=O)SCF)[C@H](C)C[C@H]2[C@@H]3C[C@H](F)C4=CC(=O)C=C[C@]4(C)[C@@]3(F)[C@@H](O)C[C@@]21C`, -0.0132 (inactive); as for `CC(C)c1nc(CN(C)C(=O)N[C@H](C(=O)N[C@@H](Cc2ccccc2)C[C@H](O)[C@H](Cc2ccccc2)NC(=O)OCc2cncs2)C(C)C)cs1`, -0.406 (active).
The same measure, in the same setting: as for `CC(C)NCC(O)COc1ccc(CCOCC2CC2)cc1` (centres undefined), the figure is 0.0244 (inactive).
The same measure, in the same setting: as for `Nc1nnc(-c2cccc(Cl)c2Cl)c(N)n1`, the figure is -0.046 (inactive); as for `NCC1CCC(C(=O)Oc2ccc(CCC(=O)O)cc2)CC1` (centres undefined), -0.0246 (inactive).
For the molecule `COc1ccc(CN2CCN(C(c3ccc(F)cc3)c3ccc(F)cc3)CC2)c(OC)c1OC`, the log fold change Tl+ flux is 0.0295 (inactive).
Same read-out and setting: then `COc1cc2c(cc1OC)C(=O)C(CC1CCN(Cc3ccccc3)CC1)C2` (centres undefined), with -0.0145 (inactive).
With `Nc1nc(N)nc(-c2cc(Cl)ccc2Cl)n1`, the log fold change Tl+ flux is 0.00785 (inactive).
The same measure, in the same setting: as for `Cc1cnc(NC(=O)C2=C(O)c3ccccc3S(=O)(=O)N2C)s1`, the figure is -0.0291 (inactive); as for `CC(C)(C)C(O)/C=C/c1ccc2c(c1)OCO2` (centres undefined), 0.105 (active).
